# MITF act: activators of MITF-driven TRPM1 promoter reporter, primary screen, cell-based, SK-MEL-5, luciferase, single point; SK-MEL-5 TRPM1-promoter luciferase, 24 h; % of positive control, neutral wells = 0; activation, % at 12.5 µM; 0.75% of 300,000 active;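 active = mean activation of at least 80% with every replicate also reaching 80%; inconclusive = mean reaches 80% but some replicate falls short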;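 note: 0% = neutral control wells and 100% = parthenolide positive control wells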
# MLL AF4-AF9 inh: inhibitors of AF4 peptide binding to AF9, primary screen, biochemical, AlphaScreen, biotin-AF4 peptide, FLAG-AF9, single point. Protein AF-9 (Homo sapiens), P42568. inhibition, % at 10 µM. 0.47% of 350,000 active. AID 651704, 2012;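 active = every replicate reaching a set inhibition limit, whatever the replicate mean, cut at about 25% in these data; inconclusive = mean inhibition reaches that limit but some replicates miss it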;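 note: 0% = plate neutral control median and 100% = total signal loss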
# Target sequence (P42568 whole entry, looked up): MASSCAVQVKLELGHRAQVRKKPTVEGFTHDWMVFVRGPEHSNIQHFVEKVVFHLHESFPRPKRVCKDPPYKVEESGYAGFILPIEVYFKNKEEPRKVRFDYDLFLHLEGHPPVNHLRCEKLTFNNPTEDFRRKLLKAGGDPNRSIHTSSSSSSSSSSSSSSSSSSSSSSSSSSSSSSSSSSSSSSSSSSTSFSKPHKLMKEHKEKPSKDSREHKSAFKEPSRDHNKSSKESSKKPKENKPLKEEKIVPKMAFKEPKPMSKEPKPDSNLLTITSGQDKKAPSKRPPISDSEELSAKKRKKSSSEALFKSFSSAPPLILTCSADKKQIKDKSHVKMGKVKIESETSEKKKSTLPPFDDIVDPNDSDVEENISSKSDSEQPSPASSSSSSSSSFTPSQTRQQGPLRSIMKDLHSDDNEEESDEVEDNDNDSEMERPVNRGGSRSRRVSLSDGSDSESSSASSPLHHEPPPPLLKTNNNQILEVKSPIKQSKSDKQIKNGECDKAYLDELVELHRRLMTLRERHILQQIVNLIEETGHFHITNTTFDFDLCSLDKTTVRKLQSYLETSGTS
# Wnt bcat act: Wnt/beta-catenin pathway activators, primary screen, cell-based, plate reader, single point; Wnt/beta-catenin reporter cell assay, activator; activation, % at 9.35 µM; 1.2% of 300,000 active; in the data active = activation above about 30%, passing the limit was not always enough; inconclusive = no clear call, values can overlap the other calls;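 note: 0% = neutral control wells and 100% = positive control wells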
# Ecoli rRNA inh: reduced GFP signal of wild-type E. coli, primary screen, bacterial rRNA inhibitor project, GFP/RFP fluorescence, OD600, single point. E. coli WT GFP vs humanized-ribosome RFP mutants, 24 h; hits give low values; DMSO median 0, no signal -100. GFP signal change (wild-type ribosome), % (concentration not given with the values). 1.6% of 350,000 active;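 active = significant combined selectivity score with lowered wild-type GFP, culture density cut under 30%, mutant RFP and density less affected; inactive = any of these conditions unmet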
# esBAF inh: Bmi1 luciferase reporter increase in mESCs, primary screen, esBAF inhibitor project, mouse ES cells, Bmi1 luciferase knock-in, single point | 2% of 350,000 active | reporter increase, % at 12.5 µM | 24 h; 100% = twice the neutral-well signal; in the data active = activation above about 40%; inconclusive = no clear call, values can overlap the other calls;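 note: 0% = median of the plate's neutral control wells and 100% = double that signal; a rise in the Bmi1 reporter signal indicates esBAF inhibition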
# * = called active by the depositor; ? = inconclusive; / = not tested or not shown; ! = not confirmed by another sample. The list is not random: actives were taken first. Their share in the collection is about 3.7%.
SMILES,MITF act,MLL AF4-AF9 inh,Wnt bcat act,Ecoli rRNA inh,esBAF inh
COc1cccc(C(=O)Nc2ccc3ccccc3c2)c1,/,-3,19,-24,-37
O=C(O)CCCCCNS(=O)(=O)c1c(Cl)cccc1Cl,/,/,-1,/,-10
COc1ccc(Cl)cc1NC(=O)CN(C)C(=O)c1sccc1-c1ccccc1,-19,-4,-4,-33*,3
CCc1ccc(NS(=O)(=O)c2ccc3[nH]c(=O)[nH]c3c2)cc1,-2,-1,-2,2,-1
C[C@@H]1CN([C@H](C)CO)C(=O)c2cc(-c3ccncc3)cnc2O[C@H]1CN(C)S(=O)(=O)c1ccc(F)cc1,/,-1,/,-4,-13
COc1ccc(Nc2nc3cc(-c4ccsc4)sc3c(=O)n2C)cc1OC,/,6,10,-21*,30
CCn1c2ccccc2c2cc(NC(=O)C(=O)N3CCOCC3)ccc21,70,2,-1,-24,71*
C[C@@H]1CCCCO[C@@H](CN(C)Cc2ccc(Cl)c(Cl)c2)[C@H](C)CN([C@@H](C)CO)C(=O)c2cc(N(C)C)ccc2O1,/,40*,/,0,/
CCN(CC)c1ccc(NC(=S)Nc2ccc(F)cc2)cc1,32,27*,0,-48,7
CCN(CC)C(=S)SCC(=O)c1ccc(F)cc1,76,/,?,/,48*
Cc1ccc(C(=O)O/N=C(\N)c2cccc([N+](=O)[O-])c2)cc1,94*,8,-2,8,40
CCOC(=O)c1sc(NC(=O)c2ccc(OC)cc2)nc1C,22,-1,7,23,47*
Cc1ccc2oc(C(=O)N(Cc3ccncc3)CC3CCCO3)c(C)c2c1 (configuration not stated),64,0,15,-2,58*
Cc1cc(O)c(NC(=O)c2ccc(Br)o2)cc1C,54,/,?,/,67*
Cc1ccc(CNC(=O)CSc2nc3[nH]ncc3c(=O)[nH]2)cc1,14,0,0,4,-4
O=C(Nc1cccnc1Cl)c1ccc(Cl)cc1,49,-2,10,5,?
O=C(O)c1ccccc1SCc1cn2cc(Cl)ccc2n1,-6,-5,43*,9,/
CCCc1cc(=O)oc2cc(OCC(=O)NCCc3c[nH]c4ccc(OC)cc34)ccc12,5,0,-1,/,4
Fc1cccc(CN2[C@@H]3CNC[C@H]2C3c2ccc(-c3ccncc3)cc2)c1 (some centres not stated),/,30*!,/,1,/
COc1ccc(C(=O)OCC(=O)c2c[nH]c3ccccc23)c(OC)c1,69,-6,36*,-6,75*
COc1ccc(CCC(=O)Nc2ccc(C(=O)c3ccncc3)cc2)cc1,1,0,-2,-5,-9
CCOc1ccc(CN2CCNC(=O)C2CC(=O)NCCCn2ccnc2)cc1 (configuration not stated),10,-4,-1,9,/
COc1ccccc1N=c1sc2ccccc2n1C,7,/,1,/,12
COc1ccc2c(c1)OC1(C)CC2C(C(=O)c2ccccc2OC)C(=O)N1 (configuration not stated),/,49*,0,9,-7
Nc1ccc(-c2nc3ncccc3o2)c(O)c1,95*,4,18,3,57*
SMILES,MITF act,MLL AF4-AF9 inh,Wnt bcat act,Ecoli rRNA inh,esBAF inh
COc1cccc(NC(=O)Cn2c(=O)oc3cc(S(=O)(=O)N4CCCC4)ccc32)c1,1,-6,37*,8,/
Cc1ccc(NC(=O)CN(C)Cc2cccs2)cc1Cl,27,1,-3,-28,5
CN(c1ccccc1)S(=O)(=O)c1cccc(C(=O)OCC(=O)NCc2ccco2)c1,-7,4,1,-24*,1
C[C@@H]1CN([C@H](C)CO)C(=O)Cc2cc(NS(=O)(=O)c3cn(C)cn3)ccc2O[C@H]1CN(C)S(=O)(=O)c1ccc(F)cc1,/,-3,/,1,-3
CC(C(=O)Nc1ccc(O)cc1)c1cccc(C(=O)c2ccccc2)c1 (configuration not stated),-12,3,-1,-37*,/
Cn1c(NC(=O)C[n+]2cc(-c3ccc(F)cc3)n3c2CCC3)cc(=O)n(C)c1=O,11,/,/,/,-5
C[C@@H]1CN([C@@H](C)CO)S(=O)(=O)c2ccc(-c3cccnc3)cc2O[C@H]1CN(C)Cc1cccnc1,/,/,/,-4,0
Oc1ccc(-c2csc(Nc3ncccn3)n2)cc1O,25,7,3,-30*,/
CC(c1nnc(SCC(=O)N(C)C2CCS(=O)(=O)C2)n1-c1ccccc1)N(C)C (configuration not stated),-2,34*,3,2,-7
CC1(C)CC(=O)c2cnc(NC3CC3)nc2C1,14,3,-4,6,4
Cc1ccc(S(=O)(=O)Nc2nc(C)c(C(=O)Nc3ccccc3)s2)cc1,-4,-2,/,-13,0
CC(C)C(=O)Nc1cccc(-c2csc(-c3ccccc3)n2)c1,66,-3,-2,/,28
CCN1[C@@H]2c3ccc(C4=CCCCC4)c(=O)n3C[C@@H]2[C@@H](CO)[C@@H]1C(=O)NC1Cc2ccccc2C1,/,5,/,-15,-3
COc1cc(/C=N/O)ccc1OCc1ccccc1Cl,96*,0,15,-24,40
O=C(NCCN1CCN(c2ccccc2F)CC1)c1cccn2c(=O)c3ccccc3nc12,/,/,/,/,-11
CC(C)C(=O)Nc1ccc(-c2csc(-c3ccccc3)n2)cc1,139*,/,/,/,71*
COc1ccc(CNC(=O)c2ccc3ccccc3n2)cc1,/,-5,1,-12,82*
O=C1C(C=NCCCn2ccnc2)=C(O)c2ccccc21,-5,/,-3,/,53*
O=C(N[C@H]1CC[C@H](CCNS(=O)(=O)c2ccc(Cl)cc2)O[C@@H]1CO)c1cccc(F)c1,/,-2,-2,-25*!,8
Cc1csc(=N)n1-c1ccc(Cl)cc1,97*,-8,-1,-2,63*
CC(C)(C)C(=O)Nc1ccc(C(=O)Nc2cccnc2)cc1,69,/,49*,/,21
CN1CCN(CCC(=O)N2c3ccccc3Sc3ccc(Cl)cc32)CC1,/,/,/,-5,-6
C[C@H]1CN([C@@H](C)CO)C(=O)c2cc(C3=CCCC3)cnc2O[C@@H]1CN(C)C(=O)Nc1cccc(F)c1,/,0,/,-6,4
